Here are results for seven sequences from publication PMC11006913.

Where a chain is given by its changes, count along the chain named.

Common to all, as to test: PBM; 200 nM protein, PBS
Holding throughout (conditions): dsDNA, one strand shown

Assay [1] deals with T1, PAX4 (Homo sapiens, UniProt O43316 9-242, R200K).
T1 sequence: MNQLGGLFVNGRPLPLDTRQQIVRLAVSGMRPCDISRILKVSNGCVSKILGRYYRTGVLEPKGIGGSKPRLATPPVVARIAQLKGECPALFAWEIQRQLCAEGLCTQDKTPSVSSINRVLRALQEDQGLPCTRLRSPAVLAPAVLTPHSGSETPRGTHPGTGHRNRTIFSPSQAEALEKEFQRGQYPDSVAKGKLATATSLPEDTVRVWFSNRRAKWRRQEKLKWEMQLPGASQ

The target of assay [2] is T2, PAX4 (Homo sapiens, UniProt O43316 9-242).
T2 sequence: T1 sequence with K192R

Assay [3] deals with ALX3 (Homo sapiens, UniProt O95076 139-225, N203Q).
Chain of ALX3 (Homo sapiens, UniProt O95076 139-225, N203Q) (O95076 139-225 N203Q): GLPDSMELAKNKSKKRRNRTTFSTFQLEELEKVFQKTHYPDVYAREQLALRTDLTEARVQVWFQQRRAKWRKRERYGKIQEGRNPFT
Assay [4] concerns the target T3, PAX4 (Homo sapiens, UniProt O43316 9-242, R200Q).
T3 sequence: T1 sequence with K192Q

Assay [5] has as its target T4, PAX4 (Homo sapiens, UniProt O43316 9-242, F177V).
T4 sequence: T1 sequence with F169V, K192R

Assay [6] addresses ALX3 (Homo sapiens, UniProt O95076 139-225).
For assay [7], the target named is T5, PAX4 (Homo sapiens, UniProt O43316 9-242, F177Y).
T5 sequence: T1 sequence with F169Y, K192R

In assay [8] the target is ALX3 (Homo sapiens, UniProt O95076 139-225, L168Q).
Chain of ALX3 (Homo sapiens, UniProt O95076 139-225, L168Q) (O95076 139-225 L168Q): as the sequence (O95076 139-225 N203Q) above, with L30Q, Q65N counted along it
For assay [9], the target named is ALX3 (Homo sapiens, UniProt O95076 139-225, L168V).
Chain of ALX3 (Homo sapiens, UniProt O95076 139-225, L168V) (O95076 139-225 L168V): as the sequence (O95076 139-225 N203Q) above, with L30V, Q65N counted along it
The target in assay [10] is T6, PAX4 (Homo sapiens, UniProt O43316 9-242, R227W).
T6 sequence: T1 sequence with K192R, R219W

The target in assay [11] is ALX3 (Homo sapiens, UniProt O95076 139-225, N203S).
Chain of ALX3 (Homo sapiens, UniProt O95076 139-225, N203S) (O95076 139-225 N203S): as the sequence (O95076 139-225 N203Q) above, with Q65S counted along it
The target in assay [12] is HOXA2 (Homo sapiens, UniProt O43364 129-215, R185T).
Chain of HOXA2 (Homo sapiens, UniProt O43364 129-215, R185T) (O43364 129-215 R185T): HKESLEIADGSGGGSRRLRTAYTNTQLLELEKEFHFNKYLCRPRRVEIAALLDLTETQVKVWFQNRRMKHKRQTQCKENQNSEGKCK
The target in assay [13] is T7, NKX2-6 (Homo sapiens, UniProt A6NCS4 118-204).
T7 sequence: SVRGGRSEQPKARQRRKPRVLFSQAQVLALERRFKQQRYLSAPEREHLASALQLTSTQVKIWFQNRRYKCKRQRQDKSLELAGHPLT

Assay [14] addresses HOXA2 (Homo sapiens, UniProt O43364 129-215, R185K).
Assay [15] addresses T8, NKX2-6 (Homo sapiens, UniProt A6NCS4 118-204, F151L).
T8 sequence: T7 sequence with F34L

Assay [16] concerns the target HOXA2 (Homo sapiens, UniProt O43364 129-215, Y150S).
For assay [17], the target named is HOXA2 (Homo sapiens, UniProt O43364 129-215).
Chain of HOXA2 (Homo sapiens, UniProt O43364 129-215) (O43364 129-215): as the sequence (O43364 129-215 R185T) above, with T57R counted along it
A further assay addresses PITX2 (Homo sapiens, UniProt Q99697 72-157).
The target in assay [18] is MSX2 (Homo sapiens, UniProt P35548 130-214, R199I).
Chain of MSX2 (Homo sapiens, UniProt P35548 130-214, R199I) (P35548 130-214 R199I): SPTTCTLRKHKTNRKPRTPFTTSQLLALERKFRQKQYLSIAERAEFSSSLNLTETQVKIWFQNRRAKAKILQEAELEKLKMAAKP
Assay [19] has as its target MSX2 (Homo sapiens, UniProt P35548 130-214).
Assay [20] deals with MSX2 (Homo sapiens, UniProt P35548 130-214, F161Y).
Chain of MSX2 (Homo sapiens, UniProt P35548 130-214, F161Y) (P35548 130-214 F161Y): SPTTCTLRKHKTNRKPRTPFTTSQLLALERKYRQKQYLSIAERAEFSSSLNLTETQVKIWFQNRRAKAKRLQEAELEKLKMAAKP

Chain of ALX3 (Homo sapiens, UniProt O95076 139-225) (O95076 139-225): as the sequence (O95076 139-225 N203Q) above, with Q65N counted along it
Chain of HOXA2 (Homo sapiens, UniProt O43364 129-215, R185K) (O43364 129-215 R185K): as the sequence (O43364 129-215 R185T) above, with T57K counted along it
Chain of HOXA2 (Homo sapiens, UniProt O43364 129-215, Y150S) (O43364 129-215 Y150S): as the sequence (O43364 129-215 R185T) above, with Y22S, T57R counted along it
Chain of MSX2 (Homo sapiens, UniProt P35548 130-214) (P35548 130-214): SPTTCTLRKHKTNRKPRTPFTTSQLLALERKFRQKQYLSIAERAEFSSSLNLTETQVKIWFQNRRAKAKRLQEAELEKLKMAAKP

Regarding CGGCTGAG, the binding signal with PAX4 [1] was 9.44 upbm affinity estimate (log intensity, higher = more binding, comparable within an allelic series); in the assay with PAX4 [2], 9.36 upbm affinity estimate (log intensity, higher = more binding, comparable within an allelic series); with ALX3 [3] it was 7.73 upbm affinity estimate (log intensity, higher = more binding, comparable within an allelic series); in the assay with PAX4 [4], 9.42 upbm affinity estimate (log intensity, higher = more binding, comparable within an allelic series); with PAX4 [5] it was 9.34 upbm affinity estimate (log intensity, higher = more binding, comparable within an allelic series); with ALX3 [6], 7.82 upbm affinity estimate (log intensity, higher = more binding, comparable within an allelic series). For the same sequence, the binding signal in the assay with PAX4 [7] was 9.23 upbm affinity estimate (log intensity, higher = more binding, comparable within an allelic series); with ALX3 [8], 7.79 upbm affinity estimate (log intensity, higher = more binding, comparable within an allelic series); with ALX3 [9], 7.77 upbm affinity estimate (log intensity, higher = more binding, comparable within an allelic series); with PAX4 [10], 9.35 upbm affinity estimate (log intensity, higher = more binding, comparable within an allelic series); with ALX3 [11], 7.7 upbm affinity estimate (log intensity, higher = more binding, comparable within an allelic series).
GCCTGTCC: the binding signal with PAX4 [1] was 9.34 upbm affinity estimate (log intensity, higher = more binding, comparable within an allelic series); in the assay with PAX4 [2], 9.22 upbm affinity estimate (log intensity, higher = more binding, comparable within an allelic series); with HOXA2 [12], 7.41 upbm affinity estimate (log intensity, higher = more binding, comparable within an allelic series); with ALX3 [3] it was 7.8 upbm affinity estimate (log intensity, higher = more binding, comparable within an allelic series); in the assay with NKX2-6 [13], 9.8 upbm affinity estimate (log intensity, higher = more binding, comparable within an allelic series); with PAX4 [4], 9.44 upbm affinity estimate (log intensity, higher = more binding, comparable within an allelic series). Besides, the binding signal was 10.4 upbm affinity estimate (log intensity, higher = more binding, comparable within an allelic series) with HOXA2 [14]; 9.3 upbm affinity estimate (log intensity, higher = more binding, comparable within an allelic series) with PAX4 [5]; 7.73 upbm affinity estimate (log intensity, higher = more binding, comparable within an allelic series) with ALX3 [6]; 9.34 upbm affinity estimate (log intensity, higher = more binding, comparable within an allelic series) with PAX4 [7]; 7.77 upbm affinity estimate (log intensity, higher = more binding, comparable within an allelic series) with ALX3 [8]; 9.38 upbm affinity estimate (log intensity, higher = more binding, comparable within an allelic series) in the assay with NKX2-6 [15]. The binding signal with ALX3 [9] was 7.73 upbm affinity estimate (log intensity, higher = more binding, comparable within an allelic series); with PAX4 [10], 9.36 upbm affinity estimate (log intensity, higher = more binding, comparable within an allelic series); with HOXA2 [16] it was 10.4 upbm affinity estimate (log intensity, higher = more binding, comparable within an allelic series); with ALX3 [11] it was 7.78 upbm affinity estimate (log intensity, higher = more binding, comparable within an allelic series); with HOXA2 [17] it was 7.48 upbm affinity estimate (log intensity, higher = more binding, comparable within an allelic series).
In the case of ATTTAAAA, the binding signal was 10.7 upbm affinity estimate (log intensity, higher = more binding, comparable within an allelic series) with PAX4 [1]; 11 upbm affinity estimate (log intensity, higher = more binding, comparable within an allelic series) with PAX4 [2]; 10.8 upbm affinity estimate (log intensity, higher = more binding, comparable within an allelic series) with PAX4 [4]; 10.3 upbm affinity estimate (log intensity, higher = more binding, comparable within an allelic series) with PAX4 [5].
Turning to GCCCAGCC, the binding signal with PAX4 [1] is 9.23 upbm affinity estimate (log intensity, higher = more binding, comparable within an allelic series); with PAX4 [2] it was 9.33 upbm affinity estimate (log intensity, higher = more binding, comparable within an allelic series); in the assay with PAX4 [4], 9.24 upbm affinity estimate (log intensity, higher = more binding, comparable within an allelic series); in the assay with PITX2, 7.91 upbm affinity estimate (log intensity, higher = more binding, comparable within an allelic series); with PAX4 [5], 9.15 upbm affinity estimate (log intensity, higher = more binding, comparable within an allelic series); with PAX4 [7], 9.11 upbm affinity estimate (log intensity, higher = more binding, comparable within an allelic series). Further, in the assay with PAX4 [10], the binding signal is 9.23 upbm affinity estimate (log intensity, higher = more binding, comparable within an allelic series).
Regarding GGCTTCCA, the binding signal was 9.19 upbm affinity estimate (log intensity, higher = more binding, comparable within an allelic series) with PAX4 [1]; 9.03 upbm affinity estimate (log intensity, higher = more binding, comparable within an allelic series) with PAX4 [2]; 7.05 upbm affinity estimate (log intensity, higher = more binding, comparable within an allelic series) with HOXA2 [12]; 9.42 upbm affinity estimate (log intensity, higher = more binding, comparable within an allelic series) with PAX4 [4]; 10.4 upbm affinity estimate (log intensity, higher = more binding, comparable within an allelic series) with HOXA2 [14]; 9.33 upbm affinity estimate (log intensity, higher = more binding, comparable within an allelic series) with PAX4 [5]. Besides, the binding signal was 9.37 upbm affinity estimate (log intensity, higher = more binding, comparable within an allelic series) with PAX4 [7]; 9.41 upbm affinity estimate (log intensity, higher = more binding, comparable within an allelic series) with PAX4 [10]; 10.5 upbm affinity estimate (log intensity, higher = more binding, comparable within an allelic series) in the assay with HOXA2 [16]; 7.18 upbm affinity estimate (log intensity, higher = more binding, comparable within an allelic series) with HOXA2 [17].
Take CCGGGGGA: the binding signal with PAX4 [1] is 9.19 upbm affinity estimate (log intensity, higher = more binding, comparable within an allelic series); in the assay with PAX4 [2], 9.35 upbm affinity estimate (log intensity, higher = more binding, comparable within an allelic series); with MSX2 [18], 9.52 upbm affinity estimate (log intensity, higher = more binding, comparable within an allelic series); in the assay with PAX4 [4] it was 9.16 upbm affinity estimate (log intensity, higher = more binding, comparable within an allelic series); with PAX4 [5], 9.14 upbm affinity estimate (log intensity, higher = more binding, comparable within an allelic series); with MSX2 [19], 9.61 upbm affinity estimate (log intensity, higher = more binding, comparable within an allelic series). For the same sequence, the binding signal in the assay with PAX4 [7] was 9.09 upbm affinity estimate (log intensity, higher = more binding, comparable within an allelic series); with MSX2 [20], 9.5 upbm affinity estimate (log intensity, higher = more binding, comparable within an allelic series); in the assay with PAX4 [10] it was 9.22 upbm affinity estimate (log intensity, higher = more binding, comparable within an allelic series).
On to ATTATTTC, for which the binding signal in the assay with PAX4 [1] is 10.8 upbm affinity estimate (log intensity, higher = more binding, comparable within an allelic series); in the assay with PAX4 [2] it was 11.1 upbm affinity estimate (log intensity, higher = more binding, comparable within an allelic series); with PAX4 [4], 10.9 upbm affinity estimate (log intensity, higher = more binding, comparable within an allelic series); with PAX4 [5] it was 10.4 upbm affinity estimate (log intensity, higher = more binding, comparable within an allelic series).
